# Values joined by “and” are separate entries in the source; they are usually repeats but may differ in a detail not shown here. Equal entries are not always repeated.
# Assay: sensitizers of A549 cells to miR-34 induction, primary screen, imaging, A549 dox-inducible miR-34, nuclei and caspase counts (AID 1347080); further: test concentration not given here
# Settings: A549 miR-34 inducible, Hoechst nuclei count, 48 h; measured here: relative caspase fold change +Dox/-Dox
row,SMILES,fold change
1,CCCCC/C=C\C/C=C\C/C=C\C/C=C\CCCC(=O)NC[C@]1(C)CCC[C@]2(C)c3ccc(C(C)C)cc3CC[C@@H]12,1.27
2,CCCCC[C@H](O)/C=C/[C@@H]1[C@@H](CCCCC(CC(=O)O)OC)[C@@H](O)C[C@H]1O (stereo partly specified),1.3
3,CCCCC(C)(C)[C@H](O)/C=C/[C@H]1C=CC(=O)[C@@H]1C/C=C\CCCC(=O)O,1.18
4,CCCCCCCCCCCCCCCCC/C=C\C(=O)O,1
5,CCCOCCCCCCCCCC(=O)O,1.03
6,CC(=O)O[C@@]12CO[C@@H]1C[C@H](O)[C@@]1(C)C(=O)[C@H](OC(=O)O)C3=C(C)[C@@H](OC(=O)[C@H](O)[C@@H](NC(=O)c4ccccc4)c4ccccc4)C[C@@](O)([C@@H](OC(=O)c4ccccc4)C12)C3(C)C (stereo partly specified),0.603
7,CCCCCC/C=C\CCCC(=O)CC(=O)N[C@H]1CCOC1=O,1.36
8,C[C@@H]1CC[C@H]2[C@@H](C)C(O)O[C@@H]3OC4(C)CC[C@@H]1[C@]32OO4 (stereo partly specified),0.767
9,COc1ccc(/C=C/c2cc(Cl)cc(Cl)c2)cc1,0.753
10,CCCCC[C@H](O)/C=C/[C@H]1C(=O)C[C@H](O)[C@@H]1C/C=C\CCCC(=O)OCC(O)CO (stereo partly specified),1.71
11,CCCCC/C=C\CCCCCCCCCCCCC(=O)O,1.51
12,CCCCC/C=C\C=C1\C(=O)CC[C@@H]1C/C=C\CCCC(=O)O,0.792
13,CCCCCCCCCCCCC/C=C/[C@@H](O)[C@H](CO)NC(=O)CCCCC,0.834
14,CCCCCC(=O)OC[C@H](CO)OC(=O)CCCCC,0.528
15,CCCCCCCC/C=C\CCCCCCCCCCCC(=O)O,0.826
16,CCCCCCCCCCCCCCCCOC[C@H](COP(=O)([O-])OCC[N+](C)(C)C)SC(=O)CCCCCC,1.56
17,CCCCCCCCCCCC(=O)c1nc2ncccc2o1,1.01
18,CC(C(=O)Nc1cccc(N=Cc2c(O)ccc3ccccc23)c1)c1ccccc1 (stereo unspecified),1.6
19,CCCC[C@H](CCC(=O)O)NC(=O)CCCCCCc1ccccc1,1.71
20,CCOC(=O)c1ccc(N=Nc2ccc(O)c(CC(=O)O)c2)cc1,0.801
21,CCCCCCCCCCCCCCCC(=O)OCC,0.575
22,Clc1ccc(/C=C/c2cc(Cl)cc(Cl)c2)cc1,0.743

# Same assay, conditions: A549 miR-34 inducible, Hoechst nuclei count, 48 h; measured here: total cells with miR-34 induction; stronger effect = lower value
row,SMILES,cell count
1,CCCCCCCCCCCCCCP(=O)(O)O,4910
2,CCCCCCCC/C=C\CCCCCCCC(=O)NCC(=O)O,6150
3,CCCCCCCCCCCCCCCC(=O)N[C@H]1CCOC1=O,5590
4,CCCCC[C@H](O)/C=C/[C@H]1C=CC(=O)[C@H]1C/C=C\CCCC(=O)O,6170
5,CCCCC[C@H](O)C/C=C1/C(=O)C[C@H](O)[C@@H]1C/C=C\CCCC(=O)O,5280
6,CCCCC[C@H](O)/C=C/[C@H]1C=CC(=O)[C@H]1CCCCCCC(=O)O,5070
7,COc1cc(/C=C/C(=O)N2CCCCCC2)cc(OC)c1OC,7660
8,CCCCCCCCCCCCCCCCCCCCCCCC(=O)NCCS(=O)(=O)O,5520
9,CC(C)OC(=O)CCC/C=C\C[C@@H]1[C@@H](/C=C/[C@@H](O)CCc2ccccc2)[C@H](O)C[C@@H]1O,5640
10,Cc1ccccc1C#Cc1ccc(CCC(=O)O)cc1,6610
11,CCCCC/C=C\C/C=C\C/C=C\C/C=C\CCCC(=O)OCc1ccsc1,6270
12,CCCCC/C=C\C/C=C\C/C=C\C/C=C\CCCC(=O)O[C@H](COCCCCCCCCCCCCCCCC)COP(=O)([O-])OCC[N+](C)(C)C,5550 and 5760
13,COC(=O)CCC[C@H](O)[C@H](O)CO,5290
14,CS(=O)(=O)NC(=O)CCCCCCCCCC=C(Br)Br,4860
15,CCCCC/C=C\C/C=C\CC/C=C\CCCC(=O)OC,6030
16,COc1ccc2c(c1)c(CC(=O)NCCc1ccccc1)c(C)n2C(=O)c1ccc(Cl)cc1,6040
17,c1ccc2c(NCCCCCCCNc3c4c(nc5ccccc35)CCCC4)c3c(nc2c1)CCCC3,4480
18,CCCCC/C=C\C/C=C\C/C=C\C/C=C\CCCC(=O)NC[C@]1(C)CCC[C@]2(C)c3ccc(C(C)C)cc3CC[C@@H]12,5530
19,CCCCC[C@H](O)/C=C/[C@@H]1[C@@H](CCCCC(CC(=O)O)OC)[C@@H](O)C[C@H]1O (stereo partly specified),5980
20,CCCCC(C)(C)[C@H](O)/C=C/[C@H]1C=CC(=O)[C@@H]1C/C=C\CCCC(=O)O,5990

row,SMILES,cell count
1,CCCCCCCCCCCCCCCCC/C=C\C(=O)O,5170
2,CCCOCCCCCCCCCC(=O)O,6150
3,CC(=O)O[C@@]12CO[C@@H]1C[C@H](O)[C@@]1(C)C(=O)[C@H](OC(=O)O)C3=C(C)[C@@H](OC(=O)[C@H](O)[C@@H](NC(=O)c4ccccc4)c4ccccc4)C[C@@](O)([C@@H](OC(=O)c4ccccc4)C12)C3(C)C (stereo partly specified),1340
4,CCCCCC/C=C\CCCC(=O)CC(=O)N[C@H]1CCOC1=O,6290
5,C[C@@H]1CC[C@H]2[C@@H](C)C(O)O[C@@H]3OC4(C)CC[C@@H]1[C@]32OO4 (stereo partly specified),3740
6,COc1ccc(/C=C/c2cc(Cl)cc(Cl)c2)cc1,5410
7,CCCCC[C@H](O)/C=C/[C@H]1C(=O)C[C@H](O)[C@@H]1C/C=C\CCCC(=O)OCC(O)CO (stereo partly specified),6090
8,CCCCC/C=C\CCCCCCCCCCCCC(=O)O,4990
9,CCCCC/C=C\C=C1\C(=O)CC[C@@H]1C/C=C\CCCC(=O)O,5640
10,CCCCCCCCCCCCC/C=C/[C@@H](O)[C@H](CO)NC(=O)CCCCC,5840
11,CCCCCC(=O)OC[C@H](CO)OC(=O)CCCCC,5390
12,CCCCCCCC/C=C\CCCCCCCCCCCC(=O)O,6030
13,CCCCCCCCCCCCCCCCOC[C@H](COP(=O)([O-])OCC[N+](C)(C)C)SC(=O)CCCCCC,5880
14,CCCCCCCCCCCC(=O)c1nc2ncccc2o1,5110
15,CC(C(=O)Nc1cccc(N=Cc2c(O)ccc3ccccc23)c1)c1ccccc1 (stereo unspecified),5970
16,CCCC[C@H](CCC(=O)O)NC(=O)CCCCCCc1ccccc1,6520
17,CCOC(=O)c1ccc(N=Nc2ccc(O)c(CC(=O)O)c2)cc1,6160
18,CCCCCCCCCCCCCCCC(=O)OCC,5080
19,Clc1ccc(/C=C/c2cc(Cl)cc(Cl)c2)cc1,5370

# Reference: PubChem BioAssay
